Rows were chosen to be rich in hits. Some 7.9% of all compounds tested hit in one or more screens of this group.
HT1080 IDH1KD tx: kills HT-1080 cells with IDH1 knockdown | 360,000 compounds, 2% hits | HT-1080 IDH1 knockdown viability, ATP luminescence, 48 h | AID 686971 | Potency, µM (doses to about 46.1 µM), for the others: at the top dose activity, negative = toxicity, hits mostly cytotoxic;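 further: 0% = DMSO wells and -100% = cell-free medium wells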
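Cytotoxicity counter-line: IDH1KD HT-1080, 48 h, CellTiter-Glo. Curves classed by r2, magnitude and activity.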
KB-3-1 tox: KB-3-1 parental cell cytotoxicity | KB-3-1 viability, CellTiter-Glo ATP luminescence, 72 h | Potency, µM (titrated, usually from 46.1 µM), usual class: cytotoxic | 400,000 compounds, 1.4% hits | AID 1347075; further: on the % scale 0 is the no-effect control and ±100 the full control effect; nearly all actives have a fitted effect of over 60% in size
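KB-3-1 parental drug-naive adenocarcinoma cells in DMEM/10% FBS, incubated 72 h at 37 C with pin-transferred compounds across a concentration series. Viability by CellTiter-Glo luminescence; concentration-response curves fitted after normalization.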
KB-V1 cytotox: KB-V1 MDR subline cytotoxicity | KB-V1 MDR cells viability, CellTiter-Glo, 72 h | Potency, µM (titrated, usually from 46.1 µM), usual class: cytotoxic | 400,000 compounds, 3.4% hits; further: on the % scale 0 is the no-effect control and ±100 the full control effect; nearly all actives have a fitted effect of over 60% in size
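KB-V1, DMEM (no phenol red) + 10% FBS; cpd pin-transferred, titration series; 72 h, 37 degrees C; CellTiter-Glo, luminescence. Data normalized, curve-fit.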
HT1080NT lethal: kills 2HG-producing HT-1080-NT fibrosarcoma cells | 360,000 compounds, 1.6% hits | AID 686970 | HT-1080-NT fibrosarcoma viability, CellTiter-Glo ATP luminescence, 48 h | Potency, µM (top dose mostly 46.1 µM), for inactives: at the highest dose activity, negative = less viability, most hits filed as cytotoxic;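 further: NT is the 2HG producing partner of a matched IDH1 knockdown line; 0% = DMSO-treated cells and -100% = media-only wells without cells; nearly all actives have a fitted effect of over 55% in size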
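Viability of the 2HG-overproducing fibrosarcoma line after 48 hours of compound exposure at 37 degrees C was determined by luminescence with CellTiter-Glo, and concentration-effect curves were then fitted and categorized.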
SW480 rerep: DNA re-replication induction in SW480 cells | SW480 DNA re-replication, Hoechst DNA content imaging, 48 h | Potency, µM (titrated, usually from 46.1 µM), inactives show at the top dose re-replication activation, actives largely listed as activators | 340,000 compounds, 1.8% hits; further: % of control where 0% means no effect; nearly all actives have a fitted effect of over 55% in size
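Cells (250 per well) received 23 nL compound or DMSO by pin tool and were kept 48 hr at 37 C, 5% CO2. Nuclei were then stained with Hoechst for 40 min and scanned for DNA content.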
MCF10A rerep: induces DNA re-replication in MCF 10a normal breast cells | MCF 10A DNA re-replication, Hoechst nuclear intensity, 48 h | Potency, µM (top dose mostly 46.1 µM), inactives show top-dose activity, positive = re-replication, most hits filed as activators | 350,000 compounds, 2.9% hits | AID 624296; further: % of control where 0% means no effect; nearly all actives have a fitted effect of over 50% in size
An asterisk follows results filed as active; i = inactive; ? = inconclusive; · = no result shown; [ ] = remark or other dose. The call rests on the fitted dose curve; in most records, active means well fitted curve in the direction sought with a large enough effect; inconclusive means small, poorly fitted or top-dose-only effect, or another doubt; inactive means no such curve, though single readings can be large; an effect the other way counts as inactive or inconclusive. Potency means the concentration at half of the fitted maximal effect.

SMILES | HT1080 IDH1KD tx | KB-3-1 tox | KB-V1 cytotox | HT1080NT lethal | SW480 rerep | MCF10A rerep
O=C(Nc1ccc2c(c1)OCO2)c1ccc(CO)cc1 | -4% | i | i | 2% | ? | 7%
Cn1c2c(c(=O)n(C)c1=O)C(CC(=O)Nc1ccccc1)C(=O)N2 (configuration not stated) | -1% | i | i | 1% | -1% | 3%
CCCCCCN1C=C/C(=C\C=C(C#N)C#N)c2ccccc21 | -15% | 16µM* | ? | -3% | -7% | -3%
COc1ccc(-n2cc(-c3ccc(OC)c(OC)c3)[nH]c2=S)cc1 | 2% | i | i | 2% | ? | -1%
Cc1ccc(-n2cc(-c3ccccc3)c3c(N4CCOCC4)ncnc32)cc1 | ? | i | ? | ? | ? | 18µM*
Cc1cc(C(=O)N/N=C/c2ccc(-c3ccccc3Cl)o2)n[nH]1 | -1% | ? | 23µM* | 1% | -36% | ?
Cc1sc(NC(=O)c2ccccc2F)c(CN2CCCCC2C)c1C (configuration not stated) | 11% | i | ? | 8% | 1% | ?
CCOC(=O)N1CCN(C(=O)/C(=C/c2ccccc2OC)NC(=O)c2ccccc2)CC1 | 9% | i | 7.3µM* | 0% | -3% | 2%
Cc1ccccc1NC(=O)c1sc2nc(N3CCOCC3)c3c(c2c1N)CCCC3 | 1% | i | i | 5% | -7% | ?
c1ccc(-n2ncc3c(NCc4ccco4)ncnc32)cc1 | ? | i | i | ? | 21µM* | 13µM*
COc1ccc(NC(=O)CSc2nccn2Cc2ccc(F)cc2)c(OC)c1 | 3% | i | i | 2% | -6% | 1%
Cc1nc(CSc2nnc(Nc3cccc(C)c3C)s2)cs1 | 13% | i | 18µM* | 18% | 13% | 17%
C1CCN(Cc2nnnn2C2CCCC2)CC1 | 13% | i | i | 2% | -4% | -10%
COc1cccc(NS(=O)(=O)CC23CCC(CC2=O)C3(C)C)c1 (configuration not stated) | -5% | i | i | 1% | 3% | 2%
Cc1ccc2c(c1)N(C)/C(=C/c1cccc[n+]1CCO)S2 | ? | 1.8µM* | i | ? | -7% | -11%
CNC(=S)N(Cc1ccco1)Cc1cc2cc(OC)c(OC)cc2[nH]c1=O | -2% | i | i | -10% | -7% | 2%
O=C(NCC1CCCO1)c1ccccc1OCc1ccc(Cl)cc1 (configuration not stated) | 3% | i | 3.7µM* | 9% | 3% | 7%
O=C(CSc1nnc(Cn2nnc3ccccc32)o1)Nc1cccc(Cl)c1 | 14% | i | i | 15% | -3% | 8%
CCN(CCNC(=O)C1CCCN(Cc2nc(-c3ccc(OC)cc3)oc2C)C1)c1ccccc1 (configuration not stated) | -30% | ? | ? | ? | ? | ?
CCCCN(CCCC)S(=O)(=O)c1ccc(C(=O)Nc2sc3c(c2C(N)=O)CCN(CC)C3)cc1 | · | i | i | · | · | ·
CCCCNC(=S)Nc1ccc2[nH]c(=O)[nH]c2c1 | 7% | i | i | 3% | -3% | -1%
CN(C)CCNC(=O)c1cccc(-c2cnc3c(NC=O)cc(-c4cc(F)c(F)c(F)c4)cn23)c1 | 18µM* | i | i | ? | · | ·
Cc1ccc(CN(CC(=O)N/N=C/c2ccccc2[N+](=O)[O-])S(=O)(=O)c2ccc(C)cc2)cc1 | 2% | i | i | 1% | 18% | 5%
Cc1cc(C)c(C(=O)/C=C/c2cccs2)c(=O)[nH]1 | -9% | i | ? | -1% | -41% | ?
COc1ccc(C(C)=O)cc1CS(=O)(=O)CC(=O)O | 14% | i | i | 1% | -7% | 11%
SMILES | HT1080 IDH1KD tx | KB-3-1 tox | KB-V1 cytotox | HT1080NT lethal | SW480 rerep | MCF10A rerep
Cc1ccc(-c2nc(Nc3cccc(C)c3)sc2CC(=O)O)cc1 | -3% | i | i | -6% | ? | 21µM*
CCn1c(C)nc2cc(-c3nc4n(n3)Cc3ccccc3-4)ccc21 | 1.8µM* | 5.8µM* | ? | 2.1µM* | -14% | 17%
C/C(N)=C(/C#N)C(=O)CSc1nnc(COc2cc(C)ccc2C)o1 | -1% | i | i | -6% | 20% | 18µM*
CC(/C=N/NC(=O)c1nnn(-c2nonc2N)c1CN1CCCCC1)=C\c1ccccc1 | ? | ? | i | ? | ? | 7.3µM*
COc1ccc(S(=O)(=O)Oc2ccc3cccc(N)c3c2)cc1 | -27% | ? | ? | -23% | ? | ?
FC(F)(F)c1cc(-c2ccco2)nc(N2CCN(Cc3ccccc3)CC2)n1 | -26% | i | i | 16% | 3% | 13µM*
Cc1ccc(-c2nc3cccc(C)n3c2Nc2ccc3c(c2)OCO3)o1 | · | i | i | · | · | ·
CN(C)/C=N/c1ncc(C(=O)c2ccccc2)s1 | 1% | i | i | 0% | -12% | 257%[0.0737 µM]
Cc1ccc(-c2ccc(/C=N\NC(=O)c3cc4c(ccc5ccccc54)o3)o2)cc1[N+](=O)[O-] | 24% | ? | ? | ? | 12% | 7.3µM*
COc1ccccc1-c1cc(C(F)(F)F)nc(S(=O)(=O)CCCC(=O)O)n1 | 8.9µM* | i | i | 11µM* | 3.5µM* | ?
C=CCN(c1ccccc1)S(=O)(=O)c1cccc(C(=O)Nc2cc(C)ccn2)c1 | ? | ? | ? | -21% | ? | 19%
Cc1c(-c2cccc(Cl)c2)nc2ccccc2c1C(=O)OC/C(O)=C(\C#N)c1nc2ccccc2[nH]1 | 2% | ? | i | 1% | ? | 5.2µM*
COc1ccc(C(CC(=O)N2CCCC2)c2ccc(F)cc2)cc1 (configuration not stated) | -5% | i | ? | -13% | 2% | 1%
CCc1ccccc1N1CN(Cc2cccnc2)CNC1=S | -2% | i | i | -12% | 4% | -1%
Cc1cc2c(cc1C)C(c1ccccc1Br)CC(=O)N2 (configuration not stated) | -9% | 18µM* | 23µM* | -5% | ? | ?
